Measurements from PubChem BioAssay.
Active and inactive are the calls of the source.

Legend:
[1] = small molecules captured by biotinylated probe aFSTL3 – biochemical, small-molecule microarray, fluorescence 635/667, stem cell growth factor project, primary screen (AID 1064); conditions: higher = more signal;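 further: measures binding of the biotinylated anti-FSTL3 antibody to printed compounds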
[2] = binders from COS7 lysate, DM2A8 probe, primary screen, torsin A project, cell lysate, small-molecule microarray, fluorescence 635/667 (AID 1065); conditions: higher = more signal, COS7 lysate expressing mutant human TOR1A
[3] = small molecules captured by biotinylated probe aFGF2 – biochemical, small-molecule microarray, fluorescence 635/667, stem cell growth factor project, primary screen (AID 1067); conditions: higher = more signal;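 further: measures binding of biotinylated aFGF2 protein to printed compounds on slides; z-score merges feature fluorescence and signal-to-noise across triplicate slides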
[4] = small molecules captured by biotinylated probe aFGF10 – biochemical, small-molecule microarray, fluorescence 635/667, stem cell growth factor project, primary screen (AID 1071); conditions: higher = more signal;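 further: score merges 667 nm spot intensity and signal to noise from triplicate slides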
[5] = molecular target: Neurogenic locus notch homolog protein 2 (Homo sapiens) (UniProt Q04721); assay: small molecules binding Notch2 protein – biochemical, small-molecule microarray, 635 nm fluorescence, stem cell growth factors, primary screen (AID 1073); conditions: higher = more signal
[6] = molecular target: Pro-neuregulin-1, membrane-bound isoform (Homo sapiens) (UniProt Q02297); assay: small molecules binding neuregulin-1 protein – biochemical, small-molecule microarray, fluorescence 635/667, psychiatric disease protein project, primary screen (AID 1075); conditions: NRG1 binding, 635 nm fluorescence, higher = more signal;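 further: score combines 667 nm spot fluorescence with signal to noise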
Chain of Pro-neuregulin-1, membrane-bound isoform (Homo sapiens) (Q02297 whole entry, looked up, the tested form may be a part, canonical isoform): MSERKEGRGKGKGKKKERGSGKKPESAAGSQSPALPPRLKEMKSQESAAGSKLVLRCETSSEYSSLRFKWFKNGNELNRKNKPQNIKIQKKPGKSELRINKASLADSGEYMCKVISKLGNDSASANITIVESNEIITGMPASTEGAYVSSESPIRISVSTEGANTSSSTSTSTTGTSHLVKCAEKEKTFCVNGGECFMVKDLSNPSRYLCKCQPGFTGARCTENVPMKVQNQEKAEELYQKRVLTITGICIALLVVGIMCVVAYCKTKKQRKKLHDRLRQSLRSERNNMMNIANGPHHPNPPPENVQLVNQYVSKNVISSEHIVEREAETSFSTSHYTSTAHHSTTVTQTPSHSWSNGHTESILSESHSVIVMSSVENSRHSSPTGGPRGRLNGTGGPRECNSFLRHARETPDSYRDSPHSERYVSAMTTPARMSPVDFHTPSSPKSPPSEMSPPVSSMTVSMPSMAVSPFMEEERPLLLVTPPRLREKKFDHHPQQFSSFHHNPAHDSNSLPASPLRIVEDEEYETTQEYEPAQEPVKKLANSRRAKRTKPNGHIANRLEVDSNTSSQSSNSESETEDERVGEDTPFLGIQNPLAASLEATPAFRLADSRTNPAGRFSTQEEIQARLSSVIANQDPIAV

[7] = system: Neuregulin-1 EGF-like domain; assay: small molecules binding NRG1 EGF domain – biochemical, small-molecule microarray, 635 nm fluorescence, primary screen (AID 1081); conditions: higher = more signal;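 further: binding of the protein to compounds printed on small-molecule microarray slides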
[8] = FRG1 expression reporter modulators in myotubes – cell-based, C2C12 myotubes, firefly/Renilla luciferase, luminescence, FRG1 inhibition for FSHD, primary screen (AID 1084); conditions: FRG1 promoter luciferase, higher = more signal, called active from +8 up or from −8 down
[9] = small molecules captured by biotinylated probe aFST – biochemical, small-molecule microarray, fluorescence 635/667, stem cell growth factor project, primary screen (AID 1086); conditions: higher = more signal;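 further: score merges 667 nm fluorescence with signal-to-noise of each printed compound spot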
[10] = binders of probe aHhip on microarray, primary screen, stem cell growth factor project, biochemical, small-molecule microarray, fluorescence 635/667 (AID 1087); conditions: higher = more signal;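 further: score merges spot fluorescence at 667nm with spot signal to noise ratio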
[11] = system: PRMT1 (protein arginine N-methyltransferase 1); assay: small molecules binding arginine methyltransferase PRMT1 – biochemical, small-molecule microarray, 635 nm fluorescence, primary screen (AID 1088); conditions: higher = more signal;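 further: binding of Prmt1 protein to compounds spotted on small-molecule microarray slides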
[12] = growth effects on S. cerevisiae YJM789 – YJM789 clinical isolate, OD600, 24 h, basal, primary screen (AID 1089); conditions: higher = more signal, called active from +8 up or from −8 down;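 further: growth of clinical yeast isolate S. cerevisiae YJM 789 seeded 1000 cells per well; test concentration not given here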
[13] = S. pombe growth modifiers, basal conditions – strain 972, OD600, 24 h, no modulator, primary screen (AID 1090);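 further: basal condition with compound alone and no growth modifier present; test concentration not given here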; conditions: S. pombe 972 growth, higher = more signal, called active from +8 up or from −8 down
[14] = budding yeast growth modifiers under rapamycin – strain BY4716, OD600, 96 h, primary screen (AID 1091); further: test concentration not given here; conditions: S. cerevisiae BY4716 + rapamycin, higher = more signal, called active from +8 up or from −8 down
[15] = molecular target: Torsin-1A-interacting protein 2 (Homo sapiens) (UniProt Q8NFQ8); assay: small molecules binding lysate-expressed LULL1 – cell lysate, human LULL1 lysate, 635/667 nm fluorescence, primary screen (AID 1092); conditions: small-molecule microarray, hLULL1 lysate binding, 635 nm fluorescence; higher = more signal;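 further: probe is lysate of COS7 cells overexpressing human LULL1; score merges per-feature 667 nm fluorescence with signal-to-noise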
Chain of Torsin-1A-interacting protein 2 (Homo sapiens) (Q8NFQ8 whole entry, looked up): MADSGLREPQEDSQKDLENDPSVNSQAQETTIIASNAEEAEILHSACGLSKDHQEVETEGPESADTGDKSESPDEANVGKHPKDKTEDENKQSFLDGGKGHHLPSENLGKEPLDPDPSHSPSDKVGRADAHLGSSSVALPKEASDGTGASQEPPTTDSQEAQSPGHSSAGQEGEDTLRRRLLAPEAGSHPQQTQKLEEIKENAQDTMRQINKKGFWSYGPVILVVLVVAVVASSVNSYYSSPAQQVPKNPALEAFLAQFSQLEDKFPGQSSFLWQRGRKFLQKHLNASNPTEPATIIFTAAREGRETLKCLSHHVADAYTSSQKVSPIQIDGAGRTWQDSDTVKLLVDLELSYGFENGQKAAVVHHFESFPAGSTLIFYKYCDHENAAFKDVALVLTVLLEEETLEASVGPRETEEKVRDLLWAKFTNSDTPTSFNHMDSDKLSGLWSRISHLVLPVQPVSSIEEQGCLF

[16] = optical density change of DRC41 E. coli – strain DRC41, OD650, 24 h, E. coli filamentation project, primary screen (AID 1093);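 further: MC1000 strain lacking acrAB efflux and sulA so SOS filamentation is blocked; test concentration not given here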; conditions: E. coli DRC41 growth, higher = more signal, called active from +8 up or from −8 down
[17] = probe aLefty2 binding to arrayed compounds – biochemical, biotinylated probe, 635/667 nm fluorescence, primary screen (AID 1094); conditions: small-molecule microarray, higher = more signal;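 further: score merges spot fluorescence near 667 nm with spot signal-to-noise ratio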
[18] = system: Noggin (protein binding on small-molecule microarray); assay: small molecules binding Noggin protein – biochemical, 635/667 nm fluorescence, primary screen (AID 1095); conditions: 635 nm fluorescence, higher = more signal;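 further: score merges 667 nm feature fluorescence with signal to noise over triplicate slides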
[19] = molecular target: Neurogenic locus notch homolog protein 3 (Homo sapiens) (UniProt Q9UM47); assay: small molecules binding NOTCH3 protein – biochemical, 635/667 nm fluorescence, primary screen (AID 1096); conditions: small-molecule microarray, 635 nm fluorescence, higher = more signal
Chain of Neurogenic locus notch homolog protein 3 (Homo sapiens) (Q9UM47 whole entry, looked up): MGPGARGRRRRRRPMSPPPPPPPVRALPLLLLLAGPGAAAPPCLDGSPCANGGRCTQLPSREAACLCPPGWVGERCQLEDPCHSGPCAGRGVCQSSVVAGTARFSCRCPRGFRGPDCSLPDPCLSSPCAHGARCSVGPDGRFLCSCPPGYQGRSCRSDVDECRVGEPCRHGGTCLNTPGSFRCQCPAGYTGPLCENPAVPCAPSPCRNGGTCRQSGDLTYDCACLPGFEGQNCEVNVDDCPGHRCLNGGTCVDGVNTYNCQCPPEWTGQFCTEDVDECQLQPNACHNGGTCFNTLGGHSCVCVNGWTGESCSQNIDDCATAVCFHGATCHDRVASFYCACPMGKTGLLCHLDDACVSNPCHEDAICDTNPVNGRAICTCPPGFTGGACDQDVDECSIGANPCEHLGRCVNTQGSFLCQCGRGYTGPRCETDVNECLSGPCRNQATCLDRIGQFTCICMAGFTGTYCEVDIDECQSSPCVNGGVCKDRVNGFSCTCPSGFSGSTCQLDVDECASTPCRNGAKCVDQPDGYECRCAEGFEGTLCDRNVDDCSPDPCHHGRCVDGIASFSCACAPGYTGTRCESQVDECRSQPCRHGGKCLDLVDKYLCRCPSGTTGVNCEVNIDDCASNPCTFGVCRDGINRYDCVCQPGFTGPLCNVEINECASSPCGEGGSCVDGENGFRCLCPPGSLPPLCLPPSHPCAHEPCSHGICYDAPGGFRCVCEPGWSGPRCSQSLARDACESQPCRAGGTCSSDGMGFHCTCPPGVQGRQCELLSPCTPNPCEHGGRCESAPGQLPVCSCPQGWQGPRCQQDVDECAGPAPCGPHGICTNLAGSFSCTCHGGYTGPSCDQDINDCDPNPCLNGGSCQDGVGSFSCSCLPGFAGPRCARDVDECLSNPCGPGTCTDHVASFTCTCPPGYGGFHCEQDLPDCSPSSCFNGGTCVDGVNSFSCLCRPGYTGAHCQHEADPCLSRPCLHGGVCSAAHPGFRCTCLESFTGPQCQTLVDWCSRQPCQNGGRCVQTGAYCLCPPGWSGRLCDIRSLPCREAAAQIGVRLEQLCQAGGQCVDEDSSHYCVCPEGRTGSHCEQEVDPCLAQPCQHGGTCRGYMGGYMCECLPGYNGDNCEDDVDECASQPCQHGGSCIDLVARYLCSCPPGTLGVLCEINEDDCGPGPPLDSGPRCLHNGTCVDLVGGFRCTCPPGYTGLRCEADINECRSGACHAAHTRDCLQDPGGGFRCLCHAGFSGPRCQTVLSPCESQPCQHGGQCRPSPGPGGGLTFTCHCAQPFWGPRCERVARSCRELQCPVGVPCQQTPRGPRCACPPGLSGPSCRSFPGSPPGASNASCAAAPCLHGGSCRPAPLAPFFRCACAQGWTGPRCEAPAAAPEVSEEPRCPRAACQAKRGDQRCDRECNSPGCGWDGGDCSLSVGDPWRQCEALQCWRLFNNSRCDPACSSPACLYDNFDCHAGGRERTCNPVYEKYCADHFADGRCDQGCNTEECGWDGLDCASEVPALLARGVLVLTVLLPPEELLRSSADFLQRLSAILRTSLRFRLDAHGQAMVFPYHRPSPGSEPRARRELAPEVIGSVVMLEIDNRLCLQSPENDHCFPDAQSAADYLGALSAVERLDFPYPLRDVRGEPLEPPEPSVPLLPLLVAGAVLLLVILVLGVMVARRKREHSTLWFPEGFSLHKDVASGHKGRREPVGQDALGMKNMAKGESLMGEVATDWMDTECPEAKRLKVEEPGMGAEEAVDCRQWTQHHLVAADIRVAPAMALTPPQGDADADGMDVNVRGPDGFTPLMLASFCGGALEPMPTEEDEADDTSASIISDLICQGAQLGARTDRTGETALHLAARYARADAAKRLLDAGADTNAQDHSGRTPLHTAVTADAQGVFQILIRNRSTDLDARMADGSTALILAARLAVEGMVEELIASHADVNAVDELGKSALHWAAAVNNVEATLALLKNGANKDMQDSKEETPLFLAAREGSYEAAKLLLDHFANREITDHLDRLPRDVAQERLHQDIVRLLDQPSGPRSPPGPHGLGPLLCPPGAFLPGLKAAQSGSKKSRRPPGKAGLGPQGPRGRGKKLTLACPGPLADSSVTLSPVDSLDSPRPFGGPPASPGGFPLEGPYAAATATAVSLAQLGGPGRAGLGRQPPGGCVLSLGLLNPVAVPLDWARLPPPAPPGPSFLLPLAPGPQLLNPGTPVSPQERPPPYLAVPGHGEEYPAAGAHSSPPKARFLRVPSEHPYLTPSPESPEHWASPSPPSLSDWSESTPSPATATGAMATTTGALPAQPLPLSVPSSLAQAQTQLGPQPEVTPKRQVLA

[20] = probe aEGFR binding to arrayed compounds – biochemical, biotinylated probe, 635/667 nm fluorescence, primary screen (AID 1097); conditions: small-molecule microarray, higher = more signal;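 further: probe is a biotinylated anti-EGFR antibody binding compounds printed on slides; score combines fluorescence near 667 nm and signal to noise of each spot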

Structure (SMILES)	composite z-score [1]	composite z-score [2]	composite z-score [3]	composite z-score [4]	composite z-score [5]	composite z-score [6]	composite z-score [7]	z-score [8]	composite z-score [9]	composite z-score [10]	composite z-score [11]	z-score [12]	z-score [13]	z-score [14]	composite z-score [15]	z-score [16]	composite z-score [17]	composite z-score [18]	composite z-score [19]	composite z-score [20]
CC(C)[Si](C#CCCCC#N)(O[C@H](c1ccccc1)c1cn(Cc2cccc(Cl)c2)nn1)C(C)C	-0.37	0.558	-0.104	0.689	0.799	-0.0808	0.603	-1.04 (inactive)	0.624	0.136	1.52	-0.135 (inactive)	-0.483 (inactive)	-3.21 (inactive)	1.42	1.79 (inactive)	0.0322	0.342	1.13	0.0363
CCCC[C@@H]1C[C@H]1[C@@H](NC(=O)c1cccnc1)c1ccc(Cl)cc1	1.58	-1.02	-0.423	-1.77	-1.69	-0.549	-0.977	0.188 (inactive)	-0.513	0.216	-2.81	-25 (active)	-15.4 (active)	0.887 (inactive)	0.208	-3.26 (inactive)	-0.165	-2.93	-2.46	-0.428
C[N+](C)(C)CCCC[C@@H]1NC(=O)[C@H]2C[C@@H](C(=O)NCCCCCCNC(=O)CS)[C@@H](c3ccc(O)cc3)N2C1=O	0.312	2	-0.131	-0.457	-1.36	1.7	1.41	-0.395 (inactive)	-0.39	-0.0994	-0.27	-0.304 (inactive)	0.481 (inactive)	-0.344 (inactive)	0.908	0.138 (inactive)	-0.17	0.395	-1.06	-0.126
C=C(CCCC)/C(=C/C[C@H](OC(C)=O)c1ccccc1OCCO)c1cnc2ccccc2c1	-0.279	0.0976	-0.115	0.506	0.3	0.324	1.04	-1.48 (inactive)	0.162	0.0505	1.32	0.617 (inactive)	-0.654 (inactive)	0.826 (inactive)	1.15	0.02 (inactive)	-0.235	0.788	1.1	-0.142
CCCCC(=C=CC[C@@H](O)c1ccc(CO)o1)CCO	-0.369	0.152	-0.0602	0.143	-0.168	0.457	1.19	0.161 (inactive)	-0.118	0.238	0.954	1.46 (inactive)	-0.614 (inactive)	0.297 (inactive)	0.418	0.572 (inactive)	-0.13	0.436	0.0341	-0.071
CN(C)CCCCCCNC(=O)[C@@H]1C[C@@H]2C(=O)N[C@@H](CCCC[N+](C)(C)C)C(=O)N2[C@@H]1c1ccc(O)cc1	-0.725	0.601	-0.183	-0.0779	-1.07	0.334	1.25	4.62 (inactive)	-0.334	-0.865	0.821	-0.581 (inactive)	-0.689 (inactive)	-0.414 (inactive)	0.219	-0.227 (inactive)	-0.0907	0.576	0.0475	-0.221
COc1ccc([Si](C)(C)[C@H]2[C@H](CCn3cc([C@H](O)c4ccccc4)nn3)O[C@@]3(C(=O)N(C)c4ccccc43)[C@@H]2C)cc1	0.0044	0.165	-0.0418	-0.209	-0.623	0.104	0.553	-1.36 (inactive)	-0.619	-0.199	-0.133	-2.61 (inactive)	0.644 (inactive)	-0.254 (inactive)	0.446	0.271 (inactive)	-0.0317	0.176	0.133	-0.171
COC(=O)c1c(CC[C@@H](CO)NC(=O)NCCc2c[nH]c3ccccc23)oc(C(=O)Cc2ccccc2)c1C(=O)OC	-0.379	0.488	0.0858	0.203	0.0378	-0.0379	0.939	1.49 (inactive)	0.224	0.0036	0.578	0.433 (inactive)	0.215 (inactive)	-1.62 (inactive)	1.53	0.528 (inactive)	-0.117	0.145	0.316	-0.126
CC#CC(=O)Oc1ccc(Br)cc1C=CC(=O)OCC	0.559	-0.422	-0.0304	0.0178	-0.497	0.334	1.34	0.128 (inactive)	0.375	0.095	0.162	-23.6 (active)	-16 (active)	-2.38 (inactive)	1.18	-0.0056 (inactive)	0.188	-0.157	0.0254	-0.0765
CC(C)NC(=O)[C@@H]1c2ccccc2C(=O)N(C(C)C)[C@H]1c1ccc(CO)cc1	0.473	0.0121	-0.0064	-0.057	-0.78	0.853	1.47	0.229 (inactive)	-0.868	-0.236	1.44	0.549 (inactive)	0.458 (inactive)	0.386 (inactive)	2.99	1.36 (inactive)	-0.0478	-1.94	-0.715	-0.44
